According to PubChem BioAssay AID463173 (ICCB-Longwood Screening Facility, Harvard Medical School, 2010):
Screen size: about 52,000 compounds; about 4,300 (8.3%) were called active. The sample as a whole holds a higher share of actives than the screen did. Unmarked numbers belong to inactive results. Cut-off read from the data, not from the text of the source: active = survival mostly below about 52% (no sharp cut-off); inactive = mostly above about 56%.

System: DeltatarO mutant
Assay: growth inhibition of S. aureus wild type versus tarO mutant, primary screen, teichoic acid synthesis inhibitors, RN4220, OD600 (AID 463173)
Conditions: OD600, 18 h, active compounds read low, screened at 18.75 µg/mL (by protocol)

SMILES | survival
Cc1ccc(S(=O)(=O)NCCSc2nnnn2-c2ccc(Cl)c(C(=O)O)c2)cc1 | 138%
Cc1c(NC(=O)c2cc(-c3ccccc3O)on2)c(=O)n(-c2ccccc2)n1C | 51% (active)
CCc1cccc(CC)c1NS(=O)(=O)c1ccc2c(c1)CCN2C(=O)C1CC1 | 90%
CC(C)(C)c1ccc(-c2nc(S(=O)(=O)c3ccccc3)c(N3CCOCC3)o2)cc1 | 37% (active)
Cc1ccc(-c2noc(-c3nnn(CC(=O)Nc4cc(Cl)ccc4C)c3N)n2)cc1 | 80%
COCCn1c(C)cc(O)c(C(c2ccc(F)cc2)N2CCN(c3ccccc3)CC2)c1=O (stereo not given) | 47% (active)
CCC(C)NC(=O)C1CCCN(S(=O)(=O)c2ccc(C)c(Cl)c2)C1 (stereo not given) | 94%
COc1ccccc1C(=O)NC(=O)Nc1ccc(-c2cc(C(F)(F)F)nn2-c2ccccc2)cc1 | 30% (active)
CCn1c(=O)cc(OCC(=O)NCc2ccccc2OC)c2ccccc21 | 60%
COc1ccccc1OCC(=O)Nc1nc2c(s1)CC(C)CC2 (stereo not given) | 69%
CCN(CC)c1ccc(-c2nc(-c3ccccn3)no2)cc1[N+](=O)[O-] | 41% (active)
Cc1cccc(NC(=O)C2CCCN(S(=O)(=O)c3ccc4c(c3)oc(=O)n4C)C2)c1C (stereo not given) | 83%
CCCOc1cccc(C(=O)Nc2ccc(-c3nc4ccccc4o3)cc2)c1 | 77%
CSc1ccc(C(=O)Nc2ccc(-c3nc4ccccc4s3)c(O)c2)cc1 | 32% (active)
O=C(Nc1ccc(Cl)cc1)c1cc2c(Cl)nc3ccccc3c2s1 | 94%
Cc1ccc(C)c(N2CCN(C(=O)Cn3cnc4sc(C)c(S(=O)(=O)N5CCN(c6ncccn6)CC5)c4c3=O)CC2)c1 | 67%
CCOc1ccc(N(CC)C(=O)CCc2nc(-c3ccccc3F)no2)cc1 | 46%
O=CN1CCN(S(=O)(=O)c2ccc(S(=O)(=O)NC3CC3)cc2)CC1 | 72%
O=C(NCCSCc1cccc(Cl)c1)C1CCN(S(=O)(=O)Cc2ccccc2)CC1 | 63%
Cc1cc(C)c(S(=O)(=O)N2CCN(Cc3ccc4c(c3)OCO4)CC2)cc1C | 13% (active)
Cc1ccc2sc(N3CCN(C(=O)CCS(=O)(=O)c4ccc(Cl)cc4)CC3)nc2c1C | 64%
Cc1ccccc1NC(=O)CSc1cn(CC(=O)N(C(C)C)C(C)C)c2ccccc12 | 54%
O=C(OCc1cc(=O)n2nc(-c3cccs3)sc2n1)c1cccc(F)c1 | 77%
CCOC(=O)C1CCCN(S(=O)(=O)c2cc3c4c(c2)CC(=O)N4CCC3)C1 (stereo not given) | 93%
CCc1nc2nc(C)c(NS(=O)(=O)c3ccc(F)c(C)c3)c(=O)n2[nH]1 | 123%

SMILES | survival
Cc1ccc(-c2noc(CN(C3CCCCC3)S(=O)(=O)c3ccc(C)cc3)n2)cc1 | 62%
Cc1ccc2c(c1)nc(SCC(O)c1ccc(Br)cc1)n2C (stereo not given) | 70%
CCOc1ccc2[nH]c(=O)c(CN(CC3CCCO3)C(=O)N(CC)CC)cc2c1 (stereo not given) | 98%
COc1ccc(N2CCN(S(=O)(=O)CCNC(=O)c3ccc(C(F)(F)F)cc3)CC2)cc1 | 99%
CCOc1ccc(NC(=O)C(CC)n2nc(-c3ccc(C)c(C)c3)ccc2=O)cc1 (stereo not given) | 68%
Cc1cc2cc(CCNS(=O)(=O)c3ccc(Br)cc3)c(=O)[nH]c2cc1C | 48%
COc1ccc(CCNC(=O)C(=O)NCC(c2cccs2)S(=O)(=O)c2cccs2)cc1 (stereo not given) | 78%
O=C(CSc1nc2c(c(=O)[nH]1)CCC2)Nc1cccc(O)c1 | 86%
CCOc1ccc(Nc2oc(/C=C/c3cc(OC)c(OC)c(OC)c3)nc2C#N)cc1 | 58%
COc1cccc(-c2nc(-c3ccc(-c4ccccc4)nc3OC)no2)c1 | 10% (active)
CCOC(=O)c1cnc2c(C)cc(C)cc2c1NCCc1ccc(OC)c(OC)c1 | 66%
CCc1ccccc1N1CC(c2nc3ccccc3n2CCCCOc2ccccc2)CC1=O (stereo not given) | 54%
Cc1ccc(-n2nc3ccc(NC(=O)c4cc5ccccc5o4)cc3n2)cc1 | 70%
CCOC(=O)c1c(-c2ccc(C)cc2)csc1NC(=O)c1cc(-c2ccc(OC)cc2)on1 | 49%
Cc1cccc(N2CCN(C(=O)C3CCN(C(=O)c4cc5sccc5n4C)CC3)CC2)c1C | 53%
Cc1onc(-c2ccccc2Cl)c1C(=O)NC(C(=O)O)C(C)C (stereo not given) | 86%
CCCCN(CCCC)c1ncnc2c1cnn2-c1cccc(C)c1 | 74%
CCc1c(C)nc(SCC(=O)N2CCN(c3ccccc3OC)CC2)[nH]c1=O | 77%
CCOc1ccc(OCC)c(NC(=O)c2ccc(-c3ccccc3)s2)c1 | 27% (active)
CC(C)(C)NC(=S)Nc1ccc2nccnc2c1 | 65%
CN1C(=O)c2ccccc2Sc2ccc(NC(=O)N3CCN(c4cccc(Cl)c4)CC3)cc21 | 87%
COc1ccc(OC)c(NC(=O)CSC2=Nc3ccccc3C3=NC(CC(=O)NCc4ccco4)C(=O)N23)c1 (stereo not given) | 99%
COc1cc(NC(=O)CCCN2C(=O)CCn3nc(-c4cn(C)c5ccccc45)cc32)cc(OC)c1 | 126%
Cc1ccc2c(c1)-c1onc(C(=O)N3CCN(c4cc(C)ccc4C)CC3)c1CO2 | 66%
COc1ccc(OCc2nnc(SCC(=O)N(C3CCCCC3)C3CCCCC3)o2)cc1 | 72%
